BioA inh: inhibitors of Mycobacterium tuberculosis BioA enzyme; 360,000 tested, 0.096% active; inhibition, % at 9.99 µM; purified M. tuberculosis BioA enzyme, plate reader; in the data active = inhibition above about 40%
GDH-TPI inh: GDH-TPI coupled enzyme inhibition counter-screen; GDH-TPI coupled enzyme counterscreen, NADH absorbance; inhibition, % at 4.8 µM; 360,000 tested, 1.2% active; AID 588335; in the data active = inhibition above about 30%;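 note: 0% = DMSO wells and 100% = wells lacking the enzyme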
Rv3671c inh: Rv3671c (M. tuberculosis) protease inhibition. 320,000 tested, 0.048% active. P9WHR9. inhibition, % at 5.96 µM; in the data active = inhibition above about 38%;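 note: extracellular domain of Rv3671c used as enzyme; 0% = enzyme with DMSO and 100% = no enzyme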
Mtb FBA inh: Mtb fructose-bisphosphate aldolase inhibition | P9WQA3 | purified M. tuberculosis FBA, fluorescence read-out | inhibition, % at 1 µM | 360,000 tested, 2.3% active | AID 588726; in the data active = inhibition above about 27%;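 note: 0% = vehicle and 100% = reference inhibitor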
Target sequence (P9WQA3 whole entry, looked up): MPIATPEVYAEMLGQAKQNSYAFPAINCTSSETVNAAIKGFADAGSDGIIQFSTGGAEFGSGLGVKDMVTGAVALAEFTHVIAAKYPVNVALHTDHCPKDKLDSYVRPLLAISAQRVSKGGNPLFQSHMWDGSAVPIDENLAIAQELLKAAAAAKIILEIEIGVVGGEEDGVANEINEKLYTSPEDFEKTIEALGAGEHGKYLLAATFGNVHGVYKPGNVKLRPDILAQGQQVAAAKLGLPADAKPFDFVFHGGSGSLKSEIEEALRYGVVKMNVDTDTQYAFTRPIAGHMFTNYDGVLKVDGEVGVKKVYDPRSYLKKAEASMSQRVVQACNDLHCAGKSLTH
FadD28 binding: inhibitors of Mycobacterium tuberculosis FadD28 bisubstrate binding; FadD28 bisubstrate probe binding, fluorescence polarization; inhibition, % at 12.5 µM; 360,000 tested, 0.22% active; AID 588549; in the data active = inhibition above about 8.5%, passing the limit was not always enough
Numbers without * were called inactive; ? = inconclusive; . = no result given; + = active, no number. Most compounds without a hit are left out; they make up all but 3% or so of the library.

SMILES	BioA inh	GDH-TPI inh	Rv3671c inh	Mtb FBA inh	FadD28 binding
O=C(C[C@@H]1CC[C@@H](NC(=O)Cc2ccccn2)[C@@H](CO)O1)NCCc1ccncc1	-0.9	.	.	.	.
Cc1ccc(-c2cc(C(=O)Nc3ccc(S(=O)(=O)Nc4onc(C)c4C)cc3)[nH]n2)c(O)c1	3.1	-1.2	-2.0	-2.0	13.8*
COCC(=O)N(C)C[C@H]1Oc2ncc(-c3cccc(OC)c3)cc2C(=O)N([C@@H](C)CO)C[C@H]1C	-1.7	.	.	.	.
Nc1ccccc1/C=C/c1ccccc1N	-0.4	27.3	.	146.4*	1.1
O=c1c2[nH]c3ccccc3c2nc2n1CCS2	.	3.1	-10.1	5.6	-0.2
Cc1cccc2c1-c1sc(C(=O)Nc3ccccc3N3CCN(C)CC3)cc1CO2	-1.4	14.8	-2.9	8.1	-3.9
C[C@@H]1CN([C@H](C)CO)C(=O)c2cc(C3=CCCC3)cnc2O[C@@H]1CN(C)C(=O)NC1CCCC1	-5.7	.	.	.	.
COCCCN1C(=O)C(=O)/C(=C(/O)c2ccc(OCC(C)C)cc2C)C1c1cccnc1 (stereo unspecified)	-0.3	44.2*	-1.5	-0.4	-3.0
CCN1CCN(c2nc3c(C)cccn3c(=O)c2/C=C(\C#N)C(=O)NCCCOC)CC1	0.5	-5.2	0.3	142.9*	-2.9
Cc1c(C)c2c(OCC(=O)O)cc3c(c2oc1=O)CCC(C)(C)O3	-1.3	9.5	-2.3	+	-1.6
C[C@@H]1CCCCO[C@@H](CN(C)CC2CCCCC2)[C@@H](C)CN([C@@H](C)CO)C(=O)c2cc(NS(=O)(=O)c3ccc(F)cc3)ccc2O1	4.3	.	.	.	.
COc1cc(/C=N/Nc2nn3cnnc3c3ccccc23)ccc1O	-0.7	31.8*	6.7	-0.7	0.6
O=C(N[C@H]1CC[C@@H](CC(=O)N2CCOCC2)O[C@H]1CO)c1cccc(F)c1	0.4	.	.	.	.
COC(=O)c1sc(=S)n(Cc2ccccc2)c1C	7.2	46.2*	-6.7	5.2	-2.2
COc1ccc(-c2cc(C(F)(F)F)nc(SCC(=O)NCc3ccco3)n2)cc1OC	-1.5	30.7*	5.4	5.0	-2.5
O=C(N[C@H]1CC[C@H](CCNC(=O)C2CCOCC2)O[C@H]1CO)c1ccncc1	1.6	.	.	.	.
COc1ccccc1/C=C\C(=O)NCC(=O)N/N=C/c1ccc(O)cc1O	-0.5	35.8*	7.0	-1.6	-3.4
CCn1cc(-c2cc(C(=O)O)c3ccccc3n2)c(C)n1	0.5	8.4	-10.1	130.2*	-5.2
Cc1cc(OCC(=O)NC2CC(C)(C)NC(C)(C)C2)c2c(C)c(C)c(=O)oc2c1	-1.0	24.4	4.3	131.2*	-3.8
Cc1ccc(S(=O)(=O)Nc2nc3ccccc3nc2NCc2ccco2)cc1	.	32.0*	7.3	21.7	2.5
C/C(=N\Nc1ccc(C(=O)O)cc1)c1ccc(S(=O)(=O)NCc2ccco2)cc1	.	54.2*	0.1	1.1	2.4
CN(C)c1ccc(/C=C(/NC(=O)c2ccccc2Cl)C(=O)NCCN2CCOCC2)cc1	-2.4	41.9*	-25.2	-1.7	-3.2
NS(=O)(=O)c1ccc(NC(=O)/C=C/c2cccs2)cc1	1.4	72.5*	-0.1	0.0	-0.8
CCOC(=O)C1=C(C)NC(SC(C)=O)=NC1c1ccc(OC(C)=O)c(OC)c1 (stereo unspecified)	1.9	36.3*	-1.8	4.5	-2.5
COCCCn1c(=NC(=O)c2ccccc2)c(C#N)cc2c(=O)n3cccc(C)c3nc21	-0.8	-6.2	-3.1	174.0*	-3.3
SMILES	BioA inh	GDH-TPI inh	Rv3671c inh	Mtb FBA inh	FadD28 binding
Cc1ccccc1S(=O)(=O)NCC[C@H]1CC[C@H](NC(=O)C2CC2)[C@@H](CO)O1	-1.5	.	.	.	.
O=C(C1CC1)N1C[C@H]2[C@@H](c3ccccc31)[C@H](CO)N2C(=O)Cc1ccccn1	-0.9	.	.	.	.
Nc1cc(N)cc(-c2nc3ccccc3[nH]2)c1	.	18.1	32.4	6.3	?
COc1ccc(/C=N\NC(=O)c2ccc(F)cc2)cc1COc1ccccc1C(N)=O	1.9	11.3	-19.3	1.9	-12.9
CS(=O)(=O)c1ccc(-c2nn[nH]n2)cc1	-4.3	4.3	2.7	0.4	0.6
CC(Oc1cc2oc(=O)c3c(c2cc1Cl)CCC3)C(=O)NCc1ccncc1 (stereo unspecified)	37.7	5.1	7.2	1.2	-3.7
Cc1ccc(S(=O)(=O)N2[C@@H](c3cccc(Cl)c3)C(C(=O)O)=CC[C@H]2c2cccc(Cl)c2)cc1	2.8	8.6	-9.8	-1.2	13.5*
COCC#Cc1cnc2c(c1)C(=O)N([C@@H](C)CO)C[C@H](C)[C@@H](CN(C)S(C)(=O)=O)O2	-0.9	.	.	.	.
CCN(CC)Cc1c(O)ccc2c(=O)c(-c3ccccc3OC)coc12	-3.1	15.3	-2.8	115.9*	0.0
CN1CCN(C(=O)C[C@H]2CC[C@H]3[C@@H](COC[C@H](O)CN3CC3CC3)O2)CC1	-2.9	.	.	.	.
COc1ccc(OC)c(-c2cc(C(=O)N3CCCc4ccccc43)no2)c1	-0.3	34.1*	-1.0	1.5	-1.7
C[C@H]1CN([C@@H](C)CO)C(=O)Cc2cc(NC(=O)CCN3CCOCC3)ccc2O[C@@H]1CN(C)Cc1ccc2c(c1)OCO2	0.3	.	.	.	.
CCN1[C@@H]2c3ccc(-c4cccc(C(=O)N(C)C)c4)c(=O)n3C[C@@H]2[C@@H](CO)[C@@H]1C(=O)OC	0.2	.	.	.	.
CCOC(=O)Cn1cc(C(=O)c2ccco2)c2ccccc21	3.9	20.1	-7.7	3.8	15.0*
C[C@@H](NC(=O)C[C@H]1C=C[C@@H](NC(=O)C2CCC2)[C@H](CO)O1)c1ccccc1	-2.2	.	.	.	.
COCCCn1c(SCc2ccc(OC)cc2)nc2cc(OC)c(OC)cc2c1=N	1.0	10.7	10.6	1.9	20.9*
COc1cc(/C=N/Nc2ccc(S(N)(=O)=O)cc2[N+](=O)[O-])cc(OC)c1O	.	41.5*	7.7	-22.9	-0.6
COc1ccc(S(=O)(=O)Nc2cccc3c2O[C@H](CN(C)S(=O)(=O)c2cn(C)cn2)[C@@H](C)CN([C@@H](C)CO)C3=O)cc1	-1.4	.	.	.	.
O=C(O)c1ccc(Nc2nc(-c3ccccc3)nc3ccccc23)cc1	0.0	46.6*	-45.2	8.4	-12.4
O=C(N/N=C/c1cccc2ccccc12)c1cccc(F)c1	1.1	34.0*	-12.8	-2.1	-12.2
Cc1cc[n+](-c2[nH]c(=O)sc2/C=N/NC([S-])=Nc2ccccc2)cc1C	-10.4	51.9*	-9.7	-5.7	2.0
Cc1cc(C)c2[nH]c(=O)c(=O)[nH]c2c1	0.8	11.7	6.7	-3.1	-4.1
O=C(c1ccc(NS(=O)(=O)c2ccc(F)cc2)cc1)N1CCN(c2ccccc2O)CC1	0.3	2.4	2.6	1.4	-0.7
